USP1-UAF1 inh – inhibitors of human USP1/UAF1 deubiquitinase | 0.23% of 390,000 active | AID 743255 | recombinant USP1/UAF1, Ub-Rhodamine cleavage fluorescence | Potency, µM (series often up to 57.1 µM), inactives show top-dose activity change, negative = inhibition, usual class: inhibitors; active = well fitted inhibition curve with a large enough effect; note: potency is the fitted concentration of half-maximal effect; % is set by controls: 0 for no effect and ±100 for the full control effect; nearly all actives have a fitted effect of over 60% in size
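In this screen, compounds sit with the deubiquitinase complex (1nM) for 15 min at room temperature before Ub-Rho is added at 150nM final. Fluorescence rise is then followed for 6 reads every 60 seconds.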
TRHR PAM – allosteric enhancers of human TRH receptor; P34981; TRHR cells, fluo-8 calcium fluorescence, EC20 TRH enhancement; enhancement, % at 2 µM; 0.66% of 360,000 active; in the data active = enhancement above about 30%; note: 0% is about no effect
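TRHR-expressing cells loaded with fluo-8 calcium dye were read kinetically (ex 480/em 530) during compound addition, then stimulated with an EC20 of TRH (10 nM final). Enhancement of the Gq-mediated intracellular calcium response was scored.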
D1 antagonist – blocks dopamine activation of the human D1 receptor; P21728; HEK293 TREx D1 cells, calcium flux, dopamine EC80; hits give low values; activity change, negative = inhibition, % at 10 µM; 3.2% of 360,000 active; AID 504652; in the data active = activity change below about -30%; note: % is set by controls: 0 for no effect and ±100 for the full control effect
Target sequence (P21728 whole entry, looked up): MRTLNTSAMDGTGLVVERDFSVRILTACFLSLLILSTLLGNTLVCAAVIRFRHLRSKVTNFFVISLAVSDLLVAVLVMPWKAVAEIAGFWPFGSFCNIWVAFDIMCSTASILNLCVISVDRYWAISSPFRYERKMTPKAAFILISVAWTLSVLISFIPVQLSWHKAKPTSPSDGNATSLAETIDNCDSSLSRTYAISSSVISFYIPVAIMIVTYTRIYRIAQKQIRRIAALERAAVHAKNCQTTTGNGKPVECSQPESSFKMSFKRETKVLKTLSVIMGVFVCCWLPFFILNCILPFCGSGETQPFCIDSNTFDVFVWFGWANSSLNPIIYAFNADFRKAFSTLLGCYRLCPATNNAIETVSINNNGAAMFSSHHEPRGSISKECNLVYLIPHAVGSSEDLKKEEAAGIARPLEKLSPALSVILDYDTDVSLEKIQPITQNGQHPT
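Kinetic fluorescence of a calcium dye serves as the read-out. D1-expressing Hek293 Trex cells, induced overnight at 30 C, are exposed to compound for 180 s before an EC80 dopamine addition, then read 180 s further.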
D1 agonist – human D1 receptor agonism; AID 504660; 1% of 360,000 active; P21728; HEK293 T-REx D1 cells, calcium flux, agonist mode; activation, % at 2 µM; note: 0% is about no effect
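Tetracycline-induced HEK293 TREx D1 cells, force-coupled to calcium signalling, were dye-loaded with a no-wash calcium kit. Compound was pin-added after a 10 s baseline. Fluorescence was read kinetically at 1 cycle/s for 180 s, with calcium rises flagged as agonism.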
D1 potentiator – potentiators of human D1 dopamine receptor | 0.036% of 360,000 active | P21728 | AID 504651 | potentiation, % at 10 µM | HEK293 TREx D1 cells, calcium flux, dopamine EC20 potentiation; in the data active = potentiation above about 30%; note: 0% is about no effect
TRHR agonist – agonists of human TRH receptor; P34981; activation, % at 2 µM; 0.18% of 360,000 active; AID 493084; TRHR cells, calcium flux fluo-8, FDSS agonist mode; note: 0% is about no effect
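Steps: seed TRHR cells overnight; add fluo-8 no-wash Ca dye, RT 30 min–1.5 h; record 10 s baseline; pin-transfer compounds; monitor fluorescence 1 cycle/s for the agonist window. Calcium increases flag candidate agonists.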
* marks the source's active call; other numbers are inactive results; u = inconclusive; x = no result given; ! = a repeat was not active. Sampled rows, rich in hits. Any-hit rate of the full collection: about 4.4%. Cut-off read from the data, not from the text of the source, unless noted: active = activation above about 30%; inactive = the rest.

SMILES	USP1-UAF1 inh	TRHR PAM	D1 antagonist	D1 agonist	D1 potentiator	TRHR agonist
NC(=O)C1CCN(C2=C(NS(=O)(=O)c3ccccc3)C(=O)c3ccccc3C2=O)CC1	-17%	1	4	3	6	4
CCCc1cnc2c(c1SCC(=O)Nc1ccc(C)c(Cl)c1)c(=O)n(C)c(=O)n2C	-23%	10	x	6	1	-1
CCOc1ccc(S(=O)(=O)Nc2cccnc2)cc1	-10%	0	1	4	2	0
CC(C)(CCl)C(=O)Nc1ccc(OC(F)(F)F)cc1	-18%	-5	-11	9	-5	0
O=C(NCCc1ccccc1)c1ccc2c(c1)nc1n2CCOC1	u	-2	-6	1	-2	1
O=S1(=O)CCC(n2nccc2-c2ccccc2)C1 (configuration not stated)	-14%	2	14	2	4	1
COc1ccc(CCN2C(=O)c3[nH]nc(-c4ccccc4O)c3C2c2ccccc2)cc1 (configuration not stated)	-11%	6	15	-2	1	0
CCc1ccc(S(=O)(=O)/N=C2\C=C(Nc3ccc(C(=O)O)cc3)C(=O)c3ccccc32)cc1	18µM*	-1	2	4	x	-2
Cc1ccc(S(=O)(=O)CCC(=O)OC(C)C(=O)NC2CCCCC2C)cc1 (configuration not stated)	2%	-1	-42*	2	-1	-1
COc1ccc(OCC(=O)NCCNC(=O)c2cccnc2)cc1	-3%	10	-32*	3	x	0
COc1ccccc1CN1C[C@@H]2C[C@@H](c3ccc4nsnc4c3)N3CCC[C@@]23C1=O	-22%	-3	-72*	0	-4	-1
N#Cc1c(-c2ccc(C(F)(F)F)cc2)cc(-c2ccccc2)[nH]c1=S	-5%	-8	-31*	1	-6	0
CCCCn1c(NCc2ccccc2NS(=O)(=O)c2ccc(C)cc2)nc2ccccc21	2%	-4	-32*	4	-13	1
CC(=O)c1ccc(S(=O)(=O)N2CCC(NC(=O)Nc3cccc(F)c3)CC2)cc1	-17%	-4	-34*	0	0	-2
CC1CCCC(C)N1CCCNC(=O)c1ccc2c(c1)NC(=O)c1ccccc1S2 (configuration not stated)	-12%	3	-7	3	-8	0
COc1ccccc1C(=O)Nc1c(C(=O)Nc2ccccc2F)oc2ccccc12	-2%	-7	-2	7	-2	4
COc1ccc(S(=O)(=O)NCc2ccc3c(c2)OCO3)cc1C(=O)O	-22%	5	25	-2	-1	0
CCc1ccc(S(=O)(=O)c2nnn3c2nc(NCCNC(C)=O)c2cc(Cl)ccc23)cc1	-22%	1	31	1	-4	0
CCCCNc1cc(C)nc(NCc2ccccc2)n1	0%	-15	-52*	61*	-10	15
CC1CCc2nc3ncn(Cc4ccccc4F)c(=O)c3cc2C1 (configuration not stated)	u	-4	4	2	-1	0
CCOc1ccc(-n2c(SC(C)C(=O)OC)nc3c([nH]c4ccccc43)c2=O)cc1 (configuration not stated)	-30%	5	17	1	-3	0
Cc1nc(-c2ccc(S(=O)(=O)N3CCN(c4ccccc4F)CC3)cc2)co1	-36%	-4	-34*	1	-5	0
COc1ccc(C)cc1-n1nnnc1SCC(=O)NC(=O)NCc1ccco1	-6%	-5	-37*	2	-2	-1
COc1ccc(N2CC(NC(=O)c3ccc(S(=O)(=O)N4CCOCC4)cc3)CC2=O)cc1 (configuration not stated)	-19%	-6	x	2	-1	0
Cc1ccccc1CSc1nnc2[nH]c(=O)cc(C)n12	-3%	3	x	-2	1	0
SMILES	USP1-UAF1 inh	TRHR PAM	D1 antagonist	D1 agonist	D1 potentiator	TRHR agonist
CCSC1=C(C#N)C(c2ccc(F)cc2)CC(=O)N1 (configuration not stated)	-16%	-5	-32*	1	-6	-1
O=[N+]([O-])c1cccc(C(O)C23CN4CN(CN(C4)C2)C3)c1 (configuration not stated)	0%	-2	2	2	7	0
COC(=O)c1ccc(C(=O)NC2CCCc3c2cnn3-c2ccc(C)c(C)c2)cc1 (configuration not stated)	-19%	35*	-21	12	-2	0
CCOc1ccc(-c2cc3nc(C4CCN(C(=O)OC(C)(C)C)CC4)c(C(=O)Nc4ccc(C)c(F)c4)cn3n2)cc1	u	3	17	3	-1	0
CN1CCN(S(=O)(=O)c2cccc(C(=O)N(C)CC(=O)Nc3ccc(F)c(F)c3F)c2)CC1	-25%	6	11	179*	-9	0
Cc1ccc(/C=N/NC(=O)Cn2cnc3ccccc32)cc1	-19%	-2	-43*	4	-8	0
O=C(COCc1cc(-c2cccs2)on1)NCc1ccc(Cl)cc1	-16%	16	-3	-2	2	-1
O=C1CC(c2ccccc2)c2c(n3ncnc3[nH]c2=O)N1 (configuration not stated)	-13%	-3	20	3	1	1
CC(C)N(Cc1ccccc1)C(=S)NC1CCCCC1	-19%	0	-31*	5	-15	0
CC(NC(=O)c1cc(-c2ccncc2)nc2ccc(Cl)cc12)C1CCCO1 (configuration not stated)	-12%	-5	4	0	-1	0
COc1cccc(C2c3c(oc4cc(C)cc(C)c4c3=O)C(=O)N2CCc2ccc(OC)c(OC)c2)c1 (configuration not stated)	-15%	-6	10	0	0	2
C#CCOCCOCCOCCNc1nc(N2CCN(C(=O)CCCCCCCCCCNC(=O)Cn3cc(C[C@@H](C)O)nn3)CC2)nc(N2CCN(C(=O)CCCCCCCCCCNC(=O)[C@@H](CCC(=O)O)n3cc(CCCCCN)nn3)CC2)n1	-27%	2	5	32*	-1	0
O=C(Nc1ccc(O)cc1)/C(=C\C=C\c1ccccc1)NC(=O)c1ccccc1	-1%	2	-32*	2	4	0
O=C(CCC1CCCN(C(=O)c2cc(C3CC3)[nH]n2)C1)N1CCN(c2ccccn2)CC1 (configuration not stated)	-18%	-1	-32*	3	0	-2
CCCCNC(=O)CCCn1c(=O)c2ccccc2n(Cc2cccc(Cl)c2)c1=O	-4%	-13	7	1	-1	-2
CC(=O)Nc1cccc(C(=O)OCC(=O)NC(=O)NC2CCCC2)c1	-13%	x	x	x	x	x
CCCC1O[C@@H]2C[C@H]3[C@@H]4CCC5=CC(=O)C=C[C@]5(C)[C@H]4[C@@H](O)C[C@]3(C)[C@]2(C(=O)CO)O1 (some centres not stated)	-18%	33*	-23	2	-5	1
COc1cccc(CN(C)C(=O)c2ccc(C)c(S(=O)(=O)N3CCCCC3)c2)c1	-15%	-1	-36*	2	-9	0
COc1ccc(CNC(=O)c2nc(S(=O)(=O)Cc3ccccc3)ncc2Cl)cc1	-12%	-8	-37*!	6	-6	-1
